The values that follow come from PubChem BioAssay (NCI).

The panel holds about 79,000 compounds, 15% with a hit somewhere; the sample as a whole holds those more often. A number with no mark means an inactive call. Activity calls are given as the source filed them. Cut-off read from the data, not from the text of the source: active = growth inhibition above about 70%; inactive = the rest.

A short description of assay [1]: NCI Yeast Anticancer Drug Screen. Data for the rad50 strain (AID 155).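 Note: 0% = growth of vehicle-only cultures of the same strain.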 Particulars: S. cerevisiae rad50 strain growth inhibition; at 50.0 µM; stronger effect = higher value. The gist of the method:
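Readout: growth inhibition relative to vehicle-treated cultures. Compound exposure was carried out in a genetically defined yeast strain deficient in DNA damage repair.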

Assay [2] in a line: NCI Yeast Anticancer Drug Screen. Data for the mec2-1 strain (AID 157). The following applies: S. cerevisiae mec2-1 strain, at 50.0 µM, stronger effect = higher value. The procedure, abridged:
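Each compound was tested on mec2-1 yeast, a strain altered in DNA damage repair or cell cycle control. Growth inhibition is reported relative to vehicle.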

Assay [3] is described as follows: NCI Yeast Anticancer Drug Screen. Data for the sgs1 mgt1 strain (AID 161).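 Note: 0% = growth of cultures given vehicle only.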 Particulars: S. cerevisiae sgs1 mgt1 strain, at 50.0 µM, stronger effect = higher value. The gist of the method:
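Read-out: growth inhibition vs vehicle controls. Cells: mutant yeast strain deficient in DNA damage repair.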

A short description of assay [4]: NCI Yeast Anticancer Drug Screen. Data for the cln2 rad14 strain (AID 165).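 Note: 0% = growth equal to vehicle treated cultures.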 Particulars: S. cerevisiae cln2 rad14 strain, at 50.0 µM, stronger effect = higher value. The procedure, abridged:
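Test compounds were added to cln2 rad14 yeast cultures; inhibition of growth was then determined by comparison with vehicle treatment.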

A short description of assay [5]: NCI Yeast Anticancer Drug Screen. Data for the bub3 strain (AID 167). The following applies: S. cerevisiae bub3 mutant strain, at 50.0 µM, stronger effect = higher value. The gist of the method:
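Readout: yeast growth inhibition, expressed relative to vehicle-only wells. The test organism is a mutant strain from a panel with lesions in DNA repair or checkpoint genes.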

The nature of assay [6]: NCI Yeast Anticancer Drug Screen. Data for the mlh1 rad18 strain (AID 175). The following applies: S. cerevisiae mlh1 rad18 strain growth inhibition; at 50.0 µM; stronger effect = higher value. The gist of the method:
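Inhibition values reflect reduced growth of mutant yeast versus vehicle-treated controls following compound exposure; the mutations affect DNA damage repair.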

For `O=C([O-])c1ccc2c(c1)-c1nc-2nc2[n-]c(nc3nc(nc4[n-]c(n1)c1ccc(C(=O)[O-])cc41)-c1ccc(C(=O)[O-])cc1-3)c1ccc(C(=O)[O-])cc21.[Gd+3].[K+]`, the growth inhibition in assay [1] was -12.8%; in assay [2], -11.1%; in assay [3], -11.8%; in assay [4], 23.6%; in assay [5], 18%; in assay [6], -12.1%.

As for `CC(C)CC(NC(=O)CNC(=O)CNC(=O)OCc1ccccc1)C(=O)O` (stereo not given), the growth inhibition was -0.1% in assay [1]; 7.75% in assay [2]; -2.1% in assay [3]; -21.8% in assay [4]; -0.9% in assay [5]; 10.8% in assay [6].

Regarding `CCOC(=O)C(=CN1CCCc2ccccc21)C(=O)OCC`, the growth inhibition was 5.05% in assay [1]; -17.1% in assay [2]; 13.6% in assay [3]; -35% in assay [4]; 5.4% in assay [5]; -6.15% in assay [6].

Turning to `CCCC(=O)Oc1ccc2ccccc2c1`, the growth inhibition in assay [1] was 7.65%; in assay [2], 23.5%; in assay [3], 1.8%; in assay [4], 14.7%; in assay [5], -1.5%; in assay [6], -33.5%.

As for `COc1ccc2c3c(n(Cc4ccccc4)c(=O)c2c1)-c1cc(OC)c(OC)cc1C3C` (stereo not given), the growth inhibition was 36.1% in assay [1]; -21.7% in assay [2]; -1.25% in assay [3]; -26.6% in assay [4]; -20.4% in assay [5]; 23.1% in assay [6].

Consider `CCOc1nc(N)nc(C)c1N=Nc1ccc(O)cc1`, for which the growth inhibition in assay [1] is -5.7%; in assay [2], 6.2%; in assay [3] it was 0.85%; in assay [4], -43%; in assay [5], -2.4%; in assay [6], -0.4%.

For `CC1=CC(=O)C=CC1=Nc1ccc(N(C)C)cc1`, the growth inhibition was 19.3% in assay [1]; 32.6% in assay [2]; 47.9% in assay [3]; 9.35% in assay [4]; 39.4% in assay [5]; 16.4% in assay [6].

As for `Cc1cc2c(c(C(N)=O)c1C)-c1cccc(Cl)c1C2=O`, the growth inhibition in assay [1] is 13.1%; in assay [2] it was 12.2%; in assay [3] it was 9.7%; in assay [4], 11%; in assay [5], 1.35%; in assay [6], -1.3%.

With `COc1ccc(C(=O)N/N=C/c2c(C)n(C)n(-c3ccccc3)c2=O)cc1`, the growth inhibition in assay [1] is -54.1%; in assay [2], -18.6%; in assay [3], -61.2%; in assay [4] it was -6.45%; in assay [5] it was -52.5%; in assay [6], -48.5%.

On to `COC(=O)CCS/C=C/C(=O)O`, for which the growth inhibition in assay [1] was 11.1%; in assay [2], -8.6%; in assay [3] it was -2.4%; in assay [4], -34.4%; in assay [5] it was 4.25%; in assay [6], 4.35%.

With `OCC1OC(n2ncc3c(Nc4ccccc4)ncnc32)C(O)C1O` (stereo not given), the growth inhibition in assay [1] was 17.1%; in assay [2], 18.3%; in assay [3], 6.75%; in assay [4], -5.7%; in assay [5], 6.9%; in assay [6] it was 17.9%.

For the compound `O=C1CC(SC(=S)N2CCCCC2)C(=O)N1c1ccccc1` (stereo not given), the growth inhibition in assay [1] was -19.6%; in assay [2], 7.55%; in assay [3], -2.55%; in assay [4] it was -30.2%; in assay [5], 7.25%; in assay [6], 13.2%.

In the case of `COC1=CC(=O)C=C(C)C1=O`, the growth inhibition in assay [1] is 19.4%; in assay [2], -11.9%; in assay [3], -8.1%; in assay [4], 29.7%; in assay [5], 4%; in assay [6] it was 2%.

On to `CCn1c(C)nc([N+](=O)[O-])c1Sc1ncc[nH]1`, for which the growth inhibition in assay [1] was -7.8%; in assay [2], 0.7%; in assay [3], -11.4%; in assay [4], 27.8%; in assay [5], 10.2%; in assay [6], -3.35%.

`Nc1nc(N)c2[nH]cnc2n1` (tested in a mixture with another compound): the growth inhibition in assay [1] is -25.5%; in assay [2], -17.1%; in assay [3], -31.6%; in assay [4], 11.3%; in assay [5], -41.6%; in assay [6] it was -12%.

Regarding `COC(=O)C(C)c1cc2ccccc2[nH]1` (stereo not given), the growth inhibition in assay [1] was -8%; in assay [2], -8.65%; in assay [3] it was 0.9%; in assay [4], -11.4%; in assay [5] it was -46.7%; in assay [6], 0.75%.

Take `COc1ccc2c(c1)CCc1c(C(C)=O)c3ccccc3n1C2`: the growth inhibition is 19.8% in assay [1]; -13.3% in assay [2]; 46.4% in assay [3]; 15.2% in assay [4]; 47.1% in assay [5]; 2.15% in assay [6].

Regarding `COC(=O)CCOc1ccccc1`, the growth inhibition in assay [1] is 15.1%; in assay [2], 5.1%; in assay [3], 0.25%; in assay [4], 11.9%; in assay [5] it was -8.8%; in assay [6], -18.8%.

As for `CC(=O)c1ccc(Cl)c(-n2cccc2)c1`, the growth inhibition is 4.2% in assay [1]; -12.1% in assay [2]; 13% in assay [3]; 17.6% in assay [4]; 17.8% in assay [5]; -0.45% in assay [6].

As to `c1ccc(N2CCN(C(c3cccs3)N3CCN(c4ccccc4)CC3)CC2)cc1`, the growth inhibition was 7.35% in assay [1]; 8.9% in assay [2]; 0.8% in assay [3]; -4.15% in assay [4]; -5.5% in assay [5]; 19.1% in assay [6].

Regarding `CCOC(=O)Nc1nc2ccccc2n1CN1CCOCC1`, the growth inhibition in assay [1] was -32.1%; in assay [2] it was -11.9%; in assay [3], -18.9%; in assay [4] it was -14.9%; in assay [5], -5.35%; in assay [6] it was -7.8%.

For the compound `Cc1ccc(S(=O)(=O)OCC(C)C(c2ccccc2)c2ccccc2)cc1` (stereo not given), the growth inhibition in assay [1] was 7.45%; in assay [2], 1.9%; in assay [3], -4.55%; in assay [4] it was -20.9%; in assay [5], -3.3%; in assay [6], 0.2%.

As for `CC1CNC(=S)N(c2cccc3ccccc23)C1=O` (stereo not given), the growth inhibition was -4.8% in assay [1]; -1% in assay [2]; -3.7% in assay [3]; -5% in assay [4]; -9.35% in assay [5]; 4.2% in assay [6].

For the compound `Cc1cc2nc3ccc(=[N+](C)C)cc-3sc2cc1N`, the growth inhibition is -24.2% in assay [1]; -39.8% in assay [2]; -20.6% in assay [3]; -14.2% in assay [4]; -25.8% in assay [5]; -24.1% in assay [6].

Turning to `COc1ccc(N2C(=O)CCC2=O)cc1`, the growth inhibition in assay [1] was -7.8%; in assay [2], 0.25%; in assay [3], -7.7%; in assay [4] it was -6.15%; in assay [5], -9.9%; in assay [6], 4.9%.

Take `C[C@@]1(Cc2ccccc2)C(=O)N2[C@@H](CO)C(c3ccccc3)O[C@]2(C)c2ccccc21` (stereo not given in full): the growth inhibition is -10.8% in assay [1]; 4.7% in assay [2]; -14.7% in assay [3]; -6.05% in assay [4]; -8.8% in assay [5]; -29.3% in assay [6].

On to `COc1cc(NCCCCCNC(C)C)c2nccc(C)c2c1`, for which the growth inhibition was 42.2% in assay [1]; 43.1% in assay [2]; 56.6% in assay [3]; 28.6% in assay [4]; 27.9% in assay [5]; 50.5% in assay [6].

Take `CCC(CC)C(=O)OCCc1ccccc1`: the growth inhibition in assay [1] was 5%; in assay [2], 3.05%; in assay [3], -2.35%; in assay [4], -6.3%; in assay [5] it was 9.9%; in assay [6], 0.75%.

`O=S(=O)(O)CCCC1S(=O)(=O)OCCOS1(=O)=O`: the growth inhibition in assay [1] was -55.1%; in assay [2] it was -21.8%; in assay [3], -8.4%; in assay [4] it was -16.4%; in assay [5], -1.3%; in assay [6] it was -25.8%.

Consider `Fc1ccc2nncc(/C=C/c3ccccc3F)c2c1`, for which the growth inhibition is 11.3% in assay [1]; 7.6% in assay [2]; 8.4% in assay [3]; -4.85% in assay [4]; 11% in assay [5]; -3.5% in assay [6].

With `O=C(CCC(=O)Nc1ccc(Cl)c(Cl)c1)Nc1ccc(Cl)c(Cl)c1`, the growth inhibition in assay [1] was 50.9%; in assay [2], 46.5%; in assay [3], 49%; in assay [4], 39.1%; in assay [5] it was 78.2% (active); in assay [6], 63%.

In the case of `COc1cc2c(c3c1c(=O)c1ccccc1n3C)C=CC1(CCCCC1)O2`, the growth inhibition in assay [1] was -12.4%; in assay [2], -19.6%; in assay [3] it was 91% (active); in assay [4] it was 86.5% (active); in assay [5], 87.5% (active); in assay [6], -7.4%.

With `Cn1c(-c2ccccc2)cc(=O)cc1-c1ccccc1`, the growth inhibition in assay [1] is -22.9%; in assay [2], 13.1%; in assay [3], -10.2%; in assay [4] it was -1.25%; in assay [5] it was -4.45%; in assay [6], -19.2%.

As to `CS(=O)(=O)OCCCCCCCCCOS(C)(=O)=O`, the growth inhibition was -10.9% in assay [1]; -26.1% in assay [2]; -3.6% in assay [3]; -0.05% in assay [4]; -18.8% in assay [5]; -12.3% in assay [6].

Take `OC1c2ccccc2-c2ccc(Cl)cc21` (stereo not given): the growth inhibition is 23.8% in assay [1]; 14.2% in assay [2]; -7.15% in assay [3]; -32.2% in assay [4]; 4.15% in assay [5]; 14.9% in assay [6].

With `O=C1Nc2cccc3cc(NCC(O)CCl)cc1c23` (stereo not given), the growth inhibition in assay [1] is 31.3%; in assay [2], 8.5%; in assay [3] it was 11.4%; in assay [4] it was 17.9%; in assay [5], 3.05%; in assay [6], -23.9%.

As for `COc1ccc2c(c1)C(=O)C(CO)C(C(=O)O)C2` (stereo not given), the growth inhibition was -13.1% in assay [1]; -17.1% in assay [2]; -1.15% in assay [3]; -24.6% in assay [4]; -3.5% in assay [5]; -24.8% in assay [6].

As for `Cc1cc(OCc2ccc3ccccc3c2)ccc1Nc1cc(=O)[nH]c(=O)[nH]1`, the growth inhibition in assay [1] was 3.65%; in assay [2], 33.6%; in assay [3] it was 18.6%; in assay [4], -4.55%; in assay [5], 33.6%; in assay [6], 24.4%.

In the case of `Cc1ccc(Cl)cc1NC(=O)Oc1ccc(Cl)cc1C`, the growth inhibition is 23.2% in assay [1]; 9.1% in assay [2]; -7.8% in assay [3]; 8.8% in assay [4]; 15.7% in assay [5]; 3.25% in assay [6].

With `O=C(Nc1ccc(NC(=O)OCc2ccccc2)c(Cl)c1)OCc1ccccc1`, the growth inhibition in assay [1] is 20.4%; in assay [2] it was 11.3%; in assay [3], 6.85%; in assay [4], -26.6%; in assay [5], 6.3%; in assay [6] it was 3%.
